Screens deposited in PubChem by several laboratories.
A selection: hits, their analogues and other compounds. The true share with any hit is near 22%.
CYP2C19 inhib – blocks human cytochrome P450 2C19; CYP2C19 Supersomes, luciferin-H EGE luminescence, 30 min; inhibition, % at 5 µM; 96,000 tested, 21% active;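 active = CYP2C19 inhibition above a set limit at 5 µM in the primary screen, cut at about 50% in these data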;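 note: plate controls were negative control wells for no effect and 2.5 mM tranylcypromine positive control for full effect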
Measles CPE – protection of cells from measles virus; Measles virus-infected cells, CPE protection, absorbance; protection (pct of control), % at 4 µM; 140,000 tested, 1.5% active; AID 841; in the data active = protection mostly above about 24%, no sharp cut-off; inactive = mostly below about 26%
CYP2C19 act – cytochrome P450 2C19 (human) activation. recombinant CYP2C19, luciferin-H EGE luminescence; hits give high values; 0 = fully inhibited enzyme, 1 = untreated enzyme. activation factor at 5 µM. 96,000 tested, under 10 active;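 active = activation factor of at least 2 at 5 µM in the primary screen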;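 note: 0 = wells with 2.5 mM tranylcypromine and 1 = vehicle-only wells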
CYP2C9 activ – activators of human CYP2C9 | 96,000 tested, 1.4% active | activation factor at 5 µM | P11712 | AID 1024 | recombinant CYP2C9, luciferin-H conversion, luminescence; hits give high values; factor 1 = untreated enzyme, 0 = blocked;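 active = activation factor of 2 or more for CYP2C9 at a 5 µM dose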;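 note: 0 = sulfaphenazole-blocked wells and 1 = vehicle-only wells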
Target sequence (P11712 whole entry, looked up): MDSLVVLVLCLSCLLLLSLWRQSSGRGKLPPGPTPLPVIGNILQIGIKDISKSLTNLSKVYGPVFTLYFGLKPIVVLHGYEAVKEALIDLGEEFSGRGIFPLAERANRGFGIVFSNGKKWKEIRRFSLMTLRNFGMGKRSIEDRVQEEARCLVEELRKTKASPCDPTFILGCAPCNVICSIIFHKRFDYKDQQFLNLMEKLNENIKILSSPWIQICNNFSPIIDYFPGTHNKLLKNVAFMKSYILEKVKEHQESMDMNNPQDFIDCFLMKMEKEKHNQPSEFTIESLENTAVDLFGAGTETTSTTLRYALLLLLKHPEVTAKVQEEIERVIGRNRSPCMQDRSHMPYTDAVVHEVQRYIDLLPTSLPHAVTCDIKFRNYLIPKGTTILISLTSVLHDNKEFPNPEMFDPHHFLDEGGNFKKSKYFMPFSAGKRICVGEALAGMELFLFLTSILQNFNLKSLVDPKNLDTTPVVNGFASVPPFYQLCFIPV
CYP2C9 inhib – inhibitors of human CYP2C9; inhibition, % at 5 µM; CYP2C9 Supersomes, luciferin-H conversion, luminescence; P11712; 96,000 tested, 20% active;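 active = blocking of liver enzyme CYP2C9 beyond about 50% at 5 µM, limit read from the data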
The depositor's hits bear a star; · = no result shown.

SMILES	CYP2C19 inhib	Measles CPE	CYP2C19 act	CYP2C9 activ	CYP2C9 inhib
COc1cc(NC(=O)CN(c2ccc(C)cc2)S(=O)(=O)c2c(C)nn(C)c2C)cc(OC)c1	66*	17	0.3	0.5	54*
O=C1C2C3CCCC3=C3CCCC3C2C(=O)N1c1ccc(Cl)cc1 (configuration not stated)	75*	·	0.2	0.5	54*
Cc1cc(NC(=O)COC(=O)C2COc3ccccc3O2)no1 (configuration not stated)	7	2	0.9	0.9	12
c1cnc2ccc(C(c3nnnn3C3CCCC3)N3CCSCC3)cc2c1 (configuration not stated)	·	17	·	·	·
O=C1CSC(c2cn(-c3ccccc3)nc2-c2ccccc2)N1Cc1ccco1 (configuration not stated)	86*	28	0.1	0	96*
CCOc1ccc(C(=O)NCc2ccncc2)cc1OCC	40	11	0.6	0.5	49
CCN(CC)S(=O)(=O)c1ccc(S(=O)(=O)Nc2ccc3c(c2)oc2ccccc23)cc1	70*	3	0.3	0	100*
CS(=O)(=O)N(CC(=O)N1CCCC1)c1ccc(Cl)c(Cl)c1	13	9	0.9	1	4
CC(C)(C)CC(C)(C)NCC(O)COc1c(F)cc(Br)cc1F (configuration not stated)	9	6	0.9	1	2
COc1ccccc1OCc1nnc(SCC(=O)N2CCCCC2)n1-c1ccccc1	71*	28	0.3	0.9	7
COc1ccc(OC)c(C(C(=O)NCc2ccco2)N(C(=O)Cn2nnc3ccccc32)C(C)C)c1 (configuration not stated)	62*	22	0.4	0.9	12
CCn1c(COc2ccccc2C)nnc1SCC(=O)CC(=O)Nc1ccccc1	35	3	0.7	0.5	55*
COC(=O)C1CCC(C)(C(=O)Nc2ccccc2)C1(C)C (configuration not stated)	68*	10	0.3	0.4	64*
N#CC(c1ccccn1)(c1ncc(C(F)(F)F)cc1Cl)N1CCOCC1 (configuration not stated)	10	26	0.9	0.8	17
COc1ccc(CNc2nc(NCc3ccc(OC)cc3)n(C(C)=O)n2)cc1	-6	33	1.1	0.8	15
Cc1cccc(N2CCN(C(=O)c3ccc(Cl)c(S(=O)(=O)NCc4ccco4)c3)CC2)c1C	32	4	0.7	0.2	76*
O=C(NCC(c1cccnc1)N1CCN(c2ccccc2F)CC1)c1ccccc1 (configuration not stated)	52*	18	0.5	0.7	31
CCCCC1CCC(C(=O)NC2CCS(=O)(=O)C2)CC1 (configuration not stated)	·	22	·	·	·
O=S(=O)(/C=C/c1ccccc1)c1ccccc1	91*	6	0.1	4.1*	-306
CCn1c(CSc2nc3ccccc3n2C)nc2ccccc21	86*	17	0.1	0.6	38
Cc1ccc(S(=O)(=O)N(C)Cc2nc(-c3ccncc3)no2)cc1	92*	4	0.1	0.3	69*
c1ccc(C2C/C(=N\N3CCOCC3)c3ccccc3O2)cc1 (configuration not stated)	·	6	·	·	·
O=C(NCCC1=CCCCC1)C1CCN(S(=O)(=O)c2cnc[nH]2)CC1	78*	15	0.2	0	96*
Cc1ccc(/C=C/S(=O)(=O)N2CCC(C(=O)O)CC2)cc1	-13	0	1.1	1.1	-10
CC1(C)N=C(c2ccccc2)C(=O)N1	42	13	0.6	1.1	-7
SMILES	CYP2C19 inhib	Measles CPE	CYP2C19 act	CYP2C9 activ	CYP2C9 inhib
CNC(=O)c1[nH]cnc1C(=O)Nc1ccc(C)cc1	·	15	·	·	·
CCN(CC)S(=O)(=O)c1ccc2c(c1)c(C(=O)O)cn2C	20	2	0.8	0.8	20
CSCCC(/C(O)=C(\C#N)c1nc2ccccc2[nH]1)N1C(=O)c2ccccc2C1=O (configuration not stated)	99*	5	0	0	95*
CC(C)C12CN3CC(C(C)C)(CN(C1)C3c1ccccc1)C2O (configuration not stated)	-11	10	1.1	1	-4
CCCCCCSc1nnc(-c2cnn(-c3ccccc3)c2-n2cccc2)n1C	47	1	0.5	0.4	61*
CCCCOC(=O)CSC1=C(C#N)C(c2ccccc2OCC)C(C#N)C(=O)N1 (configuration not stated)	50	4	0.5	0.2	79*
Cc1noc(C)c1CSc1nnc(-c2ccncc2)n1-c1ccc(Cl)c(Cl)c1	84*	7	0.2	0.4	59*
CCn1c2ccccc2c2cc(CN3CCN(C(=O)c4ccco4)CC3)ccc21	26	38	0.7	0.7	26
CCOC(=O)C1=C(C)Nc2ncnn2C1c1cc(Br)ccc1F (configuration not stated)	40	3	0.6	0.6	42
O=C(Cc1ccc(Cl)cc1)Nc1ccc(-c2nnc(-c3ccco3)o2)cc1	55*	5	0.5	0.2	76*
CCOC(=O)c1cc(C(O)(C(F)(F)F)C(F)(F)F)c(/N=C/N(C)C)o1	4	3	1	0.9	9
CC1CCCCN1CCn1cnc2c([nH]c3ccccc32)c1=O (configuration not stated)	22	14	0.8	0.8	16
C/C(=N\OC(=O)c1cccc(C)c1)c1sc(-c2ccccc2)nc1C	52*	9	0.5	0.6	40
CCOC(=O)N1CCC(NC(=O)c2ccc3c(c2)N(Cc2ccccc2)CCS3)CC1	85*	3	0.1	0.1	92*
O=C(Cc1ccccc1)NC(Nc1ccccc1)C(Cl)(Cl)Cl (configuration not stated)	82*	7	0.2	0.3	73*
Cc1ccc(C(=O)N2CCN(c3ccc(NC(=O)c4cccnc4)cc3)CC2)cc1	35	7	0.7	0.3	74*
CCCn1cc(SCC(=O)NCC2CCCO2)c2ccccc21 (configuration not stated)	39	15	0.6	1.5	-52
CCOC(=O)C1=C(c2ccccc2)O/C(=C(/C#N)C(F)(F)F)S1	1	1	1	0.9	15
CCSc1nnc(NC(=O)CSc2nnc(-c3c[nH]c4ccccc34)n2C)s1	30	10	0.7	0.2	76*
Cc1cc(C)n2nc(-c3cccnc3)nc2n1	-4	5	1	1.1	-7
O=C(NCCc1nc2ccccc2[nH]1)c1ccco1	55*	21	0.5	0.8	21
COc1ccc(C)cc1S(=O)(=O)N1CCN(S(=O)(=O)c2cc(C)ccc2OC)C(C)C1 (configuration not stated)	100*	9	0	0	99*
O=C(CSc1ccc2c(c1)OCCO2)NCC1CCCO1 (configuration not stated)	24	9	0.8	1	2
O=C(Cc1ccc2c(c1)CCCC2)Nc1ccc2ccccc2c1	·	16	·	·	·
Cc1ccc(C)c(S(=O)(=O)NCCOc2nc(NC(C)C)nc(NC(C)C)n2)c1	78*	14	0.2	0.4	59*
